Results on 59 compounds are retold here after ChEMBL document CHEMBL4513216, “Probing the Open Global Health Chemical Diversity Library for Multistage-Active Starting Points for Next-Generation Antimalarials” (ACS Infect Dis, 2020).

Hit rate of the full screen: of about 69,000 compounds, about 8,600 (12%) showed an effect of 50% or more. The sample as a whole holds a higher share of strong results than the screen did.

The test system of the assay is Plasmodium berghei. Nature of the assay: Screen against P. berghei liver stage (PbLuc), transformed with Luciferase, at 10uM. The note with it: tested at 10 uM. Format: functional, HepG2.
As for `O=C(CCCNc1ncccn1)Nc1ccc(Cn2cncn2)cc1`, the INHIBITION is reported as 45.9%.

In the case of `CCn1ncc2c1CCCC2NCC1=Cc2ccccc2OC1` (centres undefined), the INHIBITION was 63.9%. With `CN(C(=O)C1CCC1)C1CCN(c2ccccc2Cl)C1=O` (centres undefined) the figure was 1.74%.

Turning to `O=C1CCCN1Cc1nnc2n1CCN(Cc1ccccn1)CC2`, the INHIBITION worked out at -30.7%.

As for `CC(=O)Nc1cccc(-c2ccccc2CCN)c1`, the INHIBITION is listed as 71.3%. As for `COc1ccc(-c2noc(C(N)CCSC)n2)cc1OC` (centres undefined), the figure is 46.6%; as for `O=C(O)CCc1nc2nccc(C(F)(F)F)n2n1`, -25.6%. As for `Cc1cnn(CC2CCCN2C(=O)Cc2c(C)noc2C)c1` (centres undefined), the INHIBITION is 29.4%. With `CC1CCN(CCCNC(=O)c2ccc(N(C)S(C)(=O)=O)cc2Cl)CC1` the figure was 79.2%; with `Cc1csc(N2CCN(CC(=O)Nc3ccncc3)CC2C)n1` (centres undefined), 71.75%.

As to `CSc1ccc(CNC2CCCc3c2cnn3C)cc1` (centres undefined), the INHIBITION is -46.8%. With `O=C(c1ccsc1)N1CCc2ncc(Cn3cncn3)n2CC1` the figure was 62.5%; with `O=C(c1cnc(O)c(Cl)c1)N1CCCC(c2nccs2)C1` (centres undefined), 26.9%; with `O=S(=O)(Cc1c(F)cccc1Cl)Cc1nnnn1C1CC1`, 25.8%. In the case of `O[C@H]1[C@H](NCCc2cnccn2)c2ccccc2C12CCNCC2`, the INHIBITION is 57.8%.

As to `COC(=O)C1C=CCN1C(=O)c1cc(COc2ccccc2)[nH]n1` (centres undefined), the INHIBITION is 9.41%. In the case of `CC(C)=CCN1C(=O)[C@@H]2CC[C@H]1CN(c1ncccn1)C2`, the INHIBITION turned out to be 12.7%. With `CN(Cc1nc(CC2CC2)no1)CC1COc2ccccc2O1` (centres undefined) the figure was 29.6%; with `CNCc1cc(F)ccc1Oc1ccc(Cl)cc1`, 35.2%.

As for `CN(C)c1nccc(-c2cnc(N(C)C)[nH]c2=O)n1`, the INHIBITION was 13%. With `COCCn1nc(C(=O)N2CCOCC2C)ccc1=O` (centres undefined) the figure was 47.6%. On to `Cc1cc(CN(CCO)c2ccc(Br)cc2)on1`, for which the INHIBITION is 13.8%. As to `CCCS(=O)(=O)N1CCC2(CCN(Cc3cccc(F)c3)C2=O)C1` (centres undefined), the INHIBITION came to 16.8%.

For the compound `CCc1csc(CNC2CCN(Cc3ccccc3)C2)n1` (centres undefined), the INHIBITION came to 64%. As for `COCCC(=O)N1CCCC1c1nc(O)cc(-c2ccccn2)n1` (centres undefined), the figure is 35.2%; as for `CC(C)c1nc(C2CCCN2CCS(=O)(=O)c2ccccc2)no1` (centres undefined), -12.6%. With `Fc1ccc(CN2CCCC2c2cncc(-n3ccnc3)n2)cc1` (centres undefined) the figure was 22.7%. Consider `CCN(CC)c1ccc2ccc(C(=O)N(CCOC)CCOC)cn12`, for which the INHIBITION worked out at 46.7%. As for `CN(C)CCN1C(=O)CCC12CCCN(C(=O)c1cccnc1)CC2` (centres undefined), the INHIBITION is listed as -38.1%. For the compound `O=C(O)c1c(-c2ccncc2)ncc2c1CCN(Cc1ccco1)C2`, the INHIBITION is reported as 26.5%. Consider `O=C(c1ccsc1)N1C[C@H]2CN(Cc3cccnc3)C(=O)[C@H]2C1`, for which the INHIBITION worked out at 4.61%. As to `CC(=O)N1CCN(Cc2ccco2)CC2(CC(=O)N(C)C2)C1` (centres undefined), the INHIBITION was found to be 19.8%.

Regarding `CN(CC(=O)N1CCOCC(CO)C1)Cc1ccc(F)cc1` (centres undefined), the INHIBITION is -12.1%. As for `CN1CC(c2ccccc2)CC2(CCN(C(=O)c3cccnn3)CC2)C1` (centres undefined), the figure is 81.2%; as for `CC(=O)NC1CCN(c2cc(-c3ccccc3)nc3c(C)c(C)nn23)C1` (centres undefined), -3.58%; as for `CN(C)S(=O)(=O)N1CCCC(c2cccc(Cc3ccc(Cl)cc3)n2)C1` (centres undefined), 82.7%.

Regarding `Cc1nc(C(=O)N2CCCC2c2cncc(CN3CCCC3)n2)co1` (centres undefined), the INHIBITION stood at -33.6%. With `Cc1cc(F)c(S(=O)(=O)NCC(C)(C)N)cc1F`, the INHIBITION is 37.6%. In the case of `Cc1ccc(C(=O)N(C)CC(=O)Nc2cccc(C)n2)cn1`, the INHIBITION is reported as 16.8%. With `COc1ccc(C(=O)N2CC[C@@H]3[C@H](CC2)N(C)CCS3(=O)=O)cc1` the figure was -14.3%. With `CC(C)(C)C(=O)NC(c1nccs1)C1CCN(CC2CCCCC2)CC1` (centres undefined), the INHIBITION amounted to 41.5%. Turning to `COCCN1CCC(Nc2ccc(C#N)cc2F)CC1`, the INHIBITION is given as 21.7%. Take `Cc1cc(C(=O)N2C[C@@H]3COC[C@]3(CN(C)C)C2)c(C)o1`: the INHIBITION came to 25.1%. As for `COCC(=O)N1CCC(c2cc(-c3ccc(N)nc3)cc(C)n2)CC1`, the figure is 7.19%; as for `CC(CNC(=O)N(C)Cc1ccco1)N1CCc2sccc2C1` (centres undefined), 11.4%; as for `CN(C)S(=O)(=O)N1CCC(C)(c2ncc(C(N)=O)s2)CC1`, -7.66%. As for `Cc1nc(CNC(=O)Nc2cc(F)ccc2N2CCN(C)CC2)no1`, the figure is 52.7%.

Consider `Cn1cc(CC(=O)N2CCCC(c3ccn[nH]3)C2)cn1` (centres undefined), for which the INHIBITION is 5.11%. For `O=C(CC1CC1)N[C@@H]1CN(Cc2ccoc2)C[C@@H]2CCCO[C@@H]21`, the INHIBITION amounted to 3.25%. On to `Cc1ccc(CN2CC[C@H]3CO[C@H](CN(C)C)[C@H]3C2)o1`, for which the INHIBITION turned out to be 53.9%. As for `COc1ccc(CCNC(=O)CN2CCCC2c2noc(C)n2)cc1` (centres undefined), the figure is -3.2%. For `COc1ccc(CN(C)c2ncc(S(N)(=O)=O)s2)c(OC)c1`, the INHIBITION is -28.2%. On to `CN1CCN(C(=O)c2nc3c(o2)CN(C(=O)c2cccnc2)C3)CC1`, for which the INHIBITION amounted to 50.1%.

Consider `CNc1cc(C2CCCN2S(=O)(=O)c2cccc(F)c2)ccn1` (centres undefined), for which the INHIBITION is given as 2.71%. With `Cc1cnn(CC(C)Nc2nc3ccccc3o2)c1` (centres undefined) the figure was 21.8%.

Regarding `CCc1nc2ccccc2n1C(CC)C(=O)N(C)CCc1noc(C)n1` (centres undefined), the INHIBITION came to -4.12%.

As to `Cc1csc(N2CCCN(CCC(=O)NC(N)=O)CC2)n1`, the INHIBITION is 9.54%. With `CNC(=O)c1cn2cc(-c3ccccc3Cl)n(CC=C(C)C)c(=O)c2n1`, the INHIBITION amounted to 61.9%. With `CN(C)C(=O)N1CCN(C(=O)c2ccn3cncc3c2)CC1`, the INHIBITION was 15.1%.
